This passage reports growth results from PubChem BioAssay (NCI).

This is part of a sample that, as a whole, favours compounds with a hit. Of some 83,000 tested, about 20% had one in any assay.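 In brief: 96-well plates, 48 h treatment, single concentration, percent growth endpoint.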 Calls of active or inactive are those of the source. The calls were made as follows: active = growth percent below 10; inactive = the rest.

The subject of the first experiment is SNB-19 CNS. The experiment is described as follows: NCI-60 one-dose screen, 48 h (100 = growth as untreated, 0 = no growth, -100 = all killed). The note with it: 10 µM unless noted.
`Nc1ccc(S(=O)(=O)c2ccc(NO)cc2)cc1`: the growth was 97.1% (inactive).
On to `COc1cc(NC(C)CCCN)c2nccc(C)c2c1OC` (stereo not given), for which the growth was 97.6% (inactive).
For `CCCC(=O)NNc1[nH]c(-c2cc(OC)c(OC)c(OC)c2)cc1C(=O)OCC`, the growth was 110% (inactive).
As to `CC(C)OC(=O)c1ccc2n1CCCc1cnc(Nc3ccccc3)nc1-2`, the growth is 89% (inactive).
Regarding `COC(=O)c1ccc2[nH]c(O)c(C(=Nc3ccc(N(C)C(=O)CN4CCN(C)CC4)cc3)c3ccc(OC)cc3)c2c1`, the growth was 32.4% (inactive).
On the same count and under the same terms, the same measure for `CC(=O)c1cc(Nc2cc(C)nc(N)n2)cc(C(C)=O)c1`: 102% (inactive); for `CCOC(=O)C1=C(C(F)(F)F)NC(=S)NC1CN1C(=O)c2ccccc2C1=O` (stereo not given): 112% (inactive); for `CC(C)OC(=O)[C@H](C)N[P@@](=O)(OC[C@@]1(C)O[C@@H](n2cc(F)c(N)nc2=O)C[C@@H]1O[P@](=O)(N[C@@H](C)C(=O)OC(C)C)Oc1ccccc1)Oc1ccccc1`: 73.8% (inactive).
With `COc1ccc(Cn2cc3c(c2-c2ccccc2)CCc2cnoc2-3)cc1OC`, the growth is 50.3% (inactive).
The same measure, in the same setting: the figure for `CC1C(=O)CCCC1=O` is 106% (inactive); for `Brc1ccc(-c2nc3ccccc3s2)cc1` it is 94.9% (inactive); for `O=C(Nc1cccc(Cn2c(=O)[nH]c3ccc(Oc4ncccn4)cc3c2=O)c1)c1ccc(Cl)cc1` it is 58.5% (inactive).
Still for that read-out and setting: the same measure for `Cc1ccc(S(=O)(=O)Nc2cccc(Cn3c(=O)[nH]c4ccc(Oc5ncccn5)cc4c3=O)c2)cc1`: 57.4% (inactive); for `CC1(C)Oc2cc3oc(=O)ccc3cc2C[C@@H]1OCCOS(=O)(=O)c1ccc(C#N)cc1`: 96.5% (inactive).
Take `COC1NC(Cl)=C(C#N)C(C#N)(C#N)C1(C)C` (stereo not given): the growth was 115% (inactive).
Turning to `COc1ccccc1C(=O)Nc1cccc(-c2cc(=O)c3c(OC)c(OC)c(OC)cc3o2)c1`, the growth is 36.2% (inactive).
Regarding `C=C(NC(=O)[C@H](C(C)C)N(C)c1cccc2[nH]ccc12)C(=O)OC`, the growth was 103% (inactive).
The same measure, in the same setting: the same measure for `Cc1nc2c(nnn2-c2ccccc2)c2nc(-c3ccccc3)oc(=O)c12`: 104% (inactive).
`CCCCCCCCCC[N+](C)(C)C`: the growth is 13.4% (inactive).
Turning to `CCOC(=O)c1ccc2n1CCCc1cnc(NC(C)=O)nc1-2`, the growth was 99.7% (inactive).
Take `O=S(=O)(O)c1ccc2c(c1)Sc1cc(S(=O)(=O)O)ccc1O2`: the growth is 103% (inactive).
Take `COc1cc(/C=C/C(=O)c2ccc(F)cc2)ccc1OCCCCOc1cc2c(cc1OC)C(=O)N1CCCC1C=N2` (stereo not given): the growth is -35.3% (active).
Consider `COC(=O)C(C)[C@H]1CC[C@@H]2[C@]1(C)CC=C1[C@]23C=C[C@]2(C[C@@H](OC(C)=O)CC[C@]12C)C(C(=O)OC)C3C(=O)OC` (stereo not given in full), for which the growth is 95.9% (inactive).
Take `COc1ccc2cnc(N)c(C#Cc3cc(C(=O)Nc4ccc(CN5CCN(C)CC5)c(C(F)(F)F)c4)cnc3C)c2c1`: the growth is 80.5% (inactive).
For the molecule `COc1cccc2c1nc1cccc(OC)c1[n+]2[O-]`, the growth is 46.9% (inactive).
On to `O=C1/C(=N\c2cc(=O)[nH]n2S(=O)(=O)c2ccccc2)Nc2ccccc21`, for which the growth is 99.8% (inactive).
Take `c1ccc(Nc2ccccn2)cc1`: the growth is 98.9% (inactive).
The same measure, in the same setting: the figure for `COc1ccc(OC)c(Cn2cc3c(c2)-c2oncc2CC3)c1` is 50.6% (inactive).
Consider `O=C1C(=O)c2ccccc2C(O)=C1CCCc1ccc(C2CCCC2)cc1`, for which the growth was 40.9% (inactive).
As to `CCCOC(=O)c1c(C)n(C)c2scc[n+]12`, the growth was 88% (inactive).
In the case of `COc1cc(-c2nc3c(c(C)nc4c3nnn4-c3ccccc3)c(=O)o2)cc(OC)c1OC`, the growth was 110% (inactive).
Turning to `COC(=O)Nc1nc2ccc(C(=O)c3ccccc3N(C)C3COC3)cc2[nH]1`, the growth was 37.8% (inactive).
Consider `COc1cc(Cn2ccc3c2-c2oncc2CC3)cc(OC)c1`, for which the growth was 43.7% (inactive).
On to `c1ccc(Nc2ncc3c(n2)-c2cccn2CC3)cc1`, for which the growth is 103% (inactive).
In the case of `N=c1c2c(=O)n3c(nc2nc2sc4ccc(Cl)cc4n12)-c1ccccc1Sc1ccccc1-3`, the growth was 30.5% (inactive).
With `NC(=O)CC(NC(=O)COc1ccc(Cl)cc1Cl)C(=O)O` (stereo not given), the growth was 103% (inactive).
As for `C=C(C)[C@@H]1CC[C@]2(COC(=O)c3ccccc3C(=O)O)CC[C@]3(C)[C@H](CC[C@@H]4[C@@]5(C)CCCNC(C)(C)[C@@H]5CC[C@]43C)[C@@H]12`, the growth was 71% (inactive).
Take `C/C=C(/C)C(=O)OC1C=C(CO)C(=O)C(OC(=O)/C(C)=C\C)C1C(C)C` (stereo not given): the growth is -54% (active).
Take `CC(=O)OC1CC2C3CCC4C[C@@H](NC(=O)C=C(C)C)CC[C@]4(C)C3CC[C@]2(C)[C@H]1C(C)N(C)C` (stereo not given in full): the growth is 49.2% (inactive).
With `CC(=O)/C(=C/c1ccc(-c2ccccc2)cc1)C(=O)c1ccccc1`, the growth was 82.3% (inactive).

For a further experiment, the system named is U251 CNS. Described as above. The conditions noted are these: 10 µM unless noted.
Regarding `Nc1ccc(S(=O)(=O)c2ccc(NO)cc2)cc1`, the growth was 101% (inactive).
In the case of `COc1cc(NC(C)CCCN)c2nccc(C)c2c1OC` (stereo not given), the growth is 64.5% (inactive).
As for `CCCC(=O)NNc1[nH]c(-c2cc(OC)c(OC)c(OC)c2)cc1C(=O)OCC`, the growth is 103% (inactive).
As to `CC(C)OC(=O)c1ccc2n1CCCc1cnc(Nc3ccccc3)nc1-2`, the growth is 76.4% (inactive).
Regarding `COC(=O)c1ccc2[nH]c(O)c(C(=Nc3ccc(N(C)C(=O)CN4CCN(C)CC4)cc3)c3ccc(OC)cc3)c2c1`, the growth is 19% (inactive).
On to `CC(=O)c1cc(Nc2cc(C)nc(N)n2)cc(C(C)=O)c1`, for which the growth was 101% (inactive).
On to `CCOC(=O)C1=C(C(F)(F)F)NC(=S)NC1CN1C(=O)c2ccccc2C1=O` (stereo not given), for which the growth is 102% (inactive).
In the case of `CC(C)OC(=O)[C@H](C)N[P@@](=O)(OC[C@@]1(C)O[C@@H](n2cc(F)c(N)nc2=O)C[C@@H]1O[P@](=O)(N[C@@H](C)C(=O)OC(C)C)Oc1ccccc1)Oc1ccccc1`, the growth was 93.2% (inactive).
Consider `COc1ccc(Cn2cc3c(c2-c2ccccc2)CCc2cnoc2-3)cc1OC`, for which the growth was 36.8% (inactive).
As for `CC1C(=O)CCCC1=O`, the growth is 108% (inactive).
Turning to `Brc1ccc(-c2nc3ccccc3s2)cc1`, the growth is 96.1% (inactive).
Turning to `O=C(Nc1cccc(Cn2c(=O)[nH]c3ccc(Oc4ncccn4)cc3c2=O)c1)c1ccc(Cl)cc1`, the growth was 63% (inactive).
Still for that read-out and setting: the same measure for `Cc1ccc(S(=O)(=O)Nc2cccc(Cn3c(=O)[nH]c4ccc(Oc5ncccn5)cc4c3=O)c2)cc1`: 79.1% (inactive); for `CC1(C)Oc2cc3oc(=O)ccc3cc2C[C@@H]1OCCOS(=O)(=O)c1ccc(C#N)cc1`: 101% (inactive).
As to `COC1NC(Cl)=C(C#N)C(C#N)(C#N)C1(C)C` (stereo not given), the growth was 105% (inactive).
On the same count and under the same terms, the same measure for `COc1ccccc1C(=O)Nc1cccc(-c2cc(=O)c3c(OC)c(OC)c(OC)cc3o2)c1`: 39% (inactive); for `C=C(NC(=O)[C@H](C(C)C)N(C)c1cccc2[nH]ccc12)C(=O)OC`: 99.6% (inactive); for `Cc1nc2c(nnn2-c2ccccc2)c2nc(-c3ccccc3)oc(=O)c12`: 110% (inactive).
Consider `CCCCCCCCCC[N+](C)(C)C`, for which the growth was -75.4% (active).
`CCOC(=O)c1ccc2n1CCCc1cnc(NC(C)=O)nc1-2`: the growth was 102% (inactive).
As for `O=S(=O)(O)c1ccc2c(c1)Sc1cc(S(=O)(=O)O)ccc1O2`, the growth was 102% (inactive).
As to `COc1cc(/C=C/C(=O)c2ccc(F)cc2)ccc1OCCCCOc1cc2c(cc1OC)C(=O)N1CCCC1C=N2` (stereo not given), the growth was -100% (active).
For `COC(=O)C(C)[C@H]1CC[C@@H]2[C@]1(C)CC=C1[C@]23C=C[C@]2(C[C@@H](OC(C)=O)CC[C@]12C)C(C(=O)OC)C3C(=O)OC` (stereo not given in full), the growth is 88.8% (inactive).
On the same count and under the same terms, the same measure for `COc1ccc2cnc(N)c(C#Cc3cc(C(=O)Nc4ccc(CN5CCN(C)CC5)c(C(F)(F)F)c4)cnc3C)c2c1`: 17.2% (inactive); for `COc1cccc2c1nc1cccc(OC)c1[n+]2[O-]`: 46.6% (inactive).
As to `O=C1/C(=N\c2cc(=O)[nH]n2S(=O)(=O)c2ccccc2)Nc2ccccc21`, the growth was 105% (inactive).
`c1ccc(Nc2ccccn2)cc1`: the growth was 103% (inactive).
`COc1ccc(OC)c(Cn2cc3c(c2)-c2oncc2CC3)c1`: the growth is 37.8% (inactive).
With `O=C1C(=O)c2ccccc2C(O)=C1CCCc1ccc(C2CCCC2)cc1`, the growth is 29.2% (inactive).
On to `CCCOC(=O)c1c(C)n(C)c2scc[n+]12`, for which the growth is 55.9% (inactive).
As to `COc1cc(-c2nc3c(c(C)nc4c3nnn4-c3ccccc3)c(=O)o2)cc(OC)c1OC`, the growth was 111% (inactive).
Consider `COC(=O)Nc1nc2ccc(C(=O)c3ccccc3N(C)C3COC3)cc2[nH]1`, for which the growth is 21.4% (inactive).
`COc1cc(Cn2ccc3c2-c2oncc2CC3)cc(OC)c1`: the growth is 42.4% (inactive).
The same measure, in the same setting: the same measure for `c1ccc(Nc2ncc3c(n2)-c2cccn2CC3)cc1`: 93.7% (inactive).
As to `N=c1c2c(=O)n3c(nc2nc2sc4ccc(Cl)cc4n12)-c1ccccc1Sc1ccccc1-3`, the growth is 24.7% (inactive).
Consider `NC(=O)CC(NC(=O)COc1ccc(Cl)cc1Cl)C(=O)O` (stereo not given), for which the growth is 101% (inactive).
As for `C=C(C)[C@@H]1CC[C@]2(COC(=O)c3ccccc3C(=O)O)CC[C@]3(C)[C@H](CC[C@@H]4[C@@]5(C)CCCNC(C)(C)[C@@H]5CC[C@]43C)[C@@H]12`, the growth was 44.8% (inactive).
Still for that read-out and setting: the figure for `C/C=C(/C)C(=O)OC1C=C(CO)C(=O)C(OC(=O)/C(C)=C\C)C1C(C)C` (stereo not given) is -73.8% (active); for `CC(=O)OC1CC2C3CCC4C[C@@H](NC(=O)C=C(C)C)CC[C@]4(C)C3CC[C@]2(C)[C@H]1C(C)N(C)C` (stereo not given in full) it is 11.5% (inactive).
Turning to `CC(=O)/C(=C/c1ccc(-c2ccccc2)cc1)C(=O)c1ccccc1`, the growth is 61% (inactive).
